Test results: PMC11006913

What follows are sequences tested against HOXC10 (Homo sapiens, UniProt Q9NYD6 254-340, K271E) (assay: PBM; 200 nM protein, PBS). Settings: dsDNA, one strand shown.
Sequence of HOXC10 (Q9NYD6 254-340 K271E): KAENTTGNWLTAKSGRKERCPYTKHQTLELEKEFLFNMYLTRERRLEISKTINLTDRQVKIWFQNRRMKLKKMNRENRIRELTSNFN

| Sequence | binding signal |
| --- | --- |
| GCAGTAAA | 11.1 upbm affinity estimate (log intensity, higher = more binding, comparable within an allelic series) |
| ACATAAAT | 11.3 upbm affinity estimate (log intensity, higher = more binding, comparable within an allelic series) |
| AACATAAA | 11.3 upbm affinity estimate (log intensity, higher = more binding, comparable within an allelic series) |
| CACATAAA | 11.3 upbm affinity estimate (log intensity, higher = more binding, comparable within an allelic series) |
| CATAAATG | 11.2 upbm affinity estimate (log intensity, higher = more binding, comparable within an allelic series) |

The sequences below were run against MSX2 (Homo sapiens, UniProt P35548 130-214) (assay: PBM; 200 nM protein, PBS). Settings: dsDNA, one strand shown.
Sequence of MSX2 (Homo sapiens, UniProt P35548 130-214) (P35548 130-214): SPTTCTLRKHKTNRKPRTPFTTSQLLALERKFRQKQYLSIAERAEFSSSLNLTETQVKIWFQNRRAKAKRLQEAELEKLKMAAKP

| Sequence | binding signal |
| --- | --- |
| AAGCAAAT | 11.3 upbm affinity estimate (log intensity, higher = more binding, comparable within an allelic series) |
| GAATAAAA | 11 upbm affinity estimate (log intensity, higher = more binding, comparable within an allelic series) |
| CAAATTCA | 10.9 upbm affinity estimate (log intensity, higher = more binding, comparable within an allelic series) |
| TCAACTAA | 11.2 upbm affinity estimate (log intensity, higher = more binding, comparable within an allelic series) |
| AAGAATCA | 10.8 upbm affinity estimate (log intensity, higher = more binding, comparable within an allelic series) |
| ATTACTTC | 11.6 upbm affinity estimate (log intensity, higher = more binding, comparable within an allelic series) |
| ACATGTTA | 10.7 upbm affinity estimate (log intensity, higher = more binding, comparable within an allelic series) |
| ACCGATAA | 11.2 upbm affinity estimate (log intensity, higher = more binding, comparable within an allelic series) |
| AAAATCGT | 11 upbm affinity estimate (log intensity, higher = more binding, comparable within an allelic series) |
| ATTTCTAA | 11.2 upbm affinity estimate (log intensity, higher = more binding, comparable within an allelic series) |
| AATCGCAT | 10.9 upbm affinity estimate (log intensity, higher = more binding, comparable within an allelic series) |
| ATTTTTGG | 10.7 upbm affinity estimate (log intensity, higher = more binding, comparable within an allelic series) |
| ATAAATAC | 11.3 upbm affinity estimate (log intensity, higher = more binding, comparable within an allelic series) |
| CAATCCGA | 10.8 upbm affinity estimate (log intensity, higher = more binding, comparable within an allelic series) |
| GGAAATAA | 11.7 upbm affinity estimate (log intensity, higher = more binding, comparable within an allelic series) |
| ATCAATCC | 11.1 upbm affinity estimate (log intensity, higher = more binding, comparable within an allelic series) |

| Sequence | binding signal |
| --- | --- |
| GACCATTA | 11.8 upbm affinity estimate (log intensity, higher = more binding, comparable within an allelic series) |
| AATCAGGC | 11.4 upbm affinity estimate (log intensity, higher = more binding, comparable within an allelic series) |
| ATCAAAAT | 11.2 upbm affinity estimate (log intensity, higher = more binding, comparable within an allelic series) |
| ATTTGTCC | 11.1 upbm affinity estimate (log intensity, higher = more binding, comparable within an allelic series) |
| ATCATCGG | 10.9 upbm affinity estimate (log intensity, higher = more binding, comparable within an allelic series) |
| AGTCCTAA | 11.4 upbm affinity estimate (log intensity, higher = more binding, comparable within an allelic series) |
| CAAATAAG | 11.1 upbm affinity estimate (log intensity, higher = more binding, comparable within an allelic series) |
| ACAGATTG | 10.8 upbm affinity estimate (log intensity, higher = more binding, comparable within an allelic series) |
| GCGATATA | 10.6 upbm affinity estimate (log intensity, higher = more binding, comparable within an allelic series) |
| CTCAATCC | 10.8 upbm affinity estimate (log intensity, higher = more binding, comparable within an allelic series) |
| ACCTCAAT | 11 upbm affinity estimate (log intensity, higher = more binding, comparable within an allelic series) |
| AAACGATG | 10.6 upbm affinity estimate (log intensity, higher = more binding, comparable within an allelic series) |
| GTCATCTA | 10.5 upbm affinity estimate (log intensity, higher = more binding, comparable within an allelic series) |
| AAACGATC | 10.9 upbm affinity estimate (log intensity, higher = more binding, comparable within an allelic series) |
| ATTGCCAC | 11 upbm affinity estimate (log intensity, higher = more binding, comparable within an allelic series) |
| AACAAGAG | 10.3 upbm affinity estimate (log intensity, higher = more binding, comparable within an allelic series) |

What follows are sequences tested against MSX2 (Homo sapiens, UniProt P35548 130-214, F161Y) (assay: PBM; 200 nM protein, PBS). Settings: dsDNA, one strand shown.
Sequence of MSX2 (Homo sapiens, UniProt P35548 130-214, F161Y) (P35548 130-214 F161Y): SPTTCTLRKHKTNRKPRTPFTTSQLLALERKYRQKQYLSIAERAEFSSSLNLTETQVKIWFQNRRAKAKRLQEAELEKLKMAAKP

| Sequence | binding signal |
| --- | --- |
| AAGCAAAT | 11.1 upbm affinity estimate (log intensity, higher = more binding, comparable within an allelic series) |
| GAATAAAA | 10.9 upbm affinity estimate (log intensity, higher = more binding, comparable within an allelic series) |
| CAAATTCA | 10.7 upbm affinity estimate (log intensity, higher = more binding, comparable within an allelic series) |
| TCAACTAA | 11 upbm affinity estimate (log intensity, higher = more binding, comparable within an allelic series) |
| AAGAATCA | 10.6 upbm affinity estimate (log intensity, higher = more binding, comparable within an allelic series) |
| ATTACTTC | 11.5 upbm affinity estimate (log intensity, higher = more binding, comparable within an allelic series) |
| ACCGATAA | 11.1 upbm affinity estimate (log intensity, higher = more binding, comparable within an allelic series) |
| AAAATCGT | 10.9 upbm affinity estimate (log intensity, higher = more binding, comparable within an allelic series) |
| ATTTCTAA | 11 upbm affinity estimate (log intensity, higher = more binding, comparable within an allelic series) |
| AATCGCAT | 10.8 upbm affinity estimate (log intensity, higher = more binding, comparable within an allelic series) |
| ATTTTTGG | 10.6 upbm affinity estimate (log intensity, higher = more binding, comparable within an allelic series) |
| ATAAATAC | 11.3 upbm affinity estimate (log intensity, higher = more binding, comparable within an allelic series) |
| CAATCCGA | 10.8 upbm affinity estimate (log intensity, higher = more binding, comparable within an allelic series) |
| GGAAATAA | 11.4 upbm affinity estimate (log intensity, higher = more binding, comparable within an allelic series) |
| ATCAATCC | 11.1 upbm affinity estimate (log intensity, higher = more binding, comparable within an allelic series) |
| GACCATTA | 11.7 upbm affinity estimate (log intensity, higher = more binding, comparable within an allelic series) |
| AATCAGGC | 11.2 upbm affinity estimate (log intensity, higher = more binding, comparable within an allelic series) |
| ATCAAAAT | 11.1 upbm affinity estimate (log intensity, higher = more binding, comparable within an allelic series) |
| ATTTGTCC | 11 upbm affinity estimate (log intensity, higher = more binding, comparable within an allelic series) |
| ATCATCGG | 10.8 upbm affinity estimate (log intensity, higher = more binding, comparable within an allelic series) |
| AGTCCTAA | 11.2 upbm affinity estimate (log intensity, higher = more binding, comparable within an allelic series) |
| CAAATAAG | 10.9 upbm affinity estimate (log intensity, higher = more binding, comparable within an allelic series) |
| ACAGATTG | 10.8 upbm affinity estimate (log intensity, higher = more binding, comparable within an allelic series) |
| GCGATATA | 10.5 upbm affinity estimate (log intensity, higher = more binding, comparable within an allelic series) |
| CTCAATCC | 10.7 upbm affinity estimate (log intensity, higher = more binding, comparable within an allelic series) |
| ACCTCAAT | 10.9 upbm affinity estimate (log intensity, higher = more binding, comparable within an allelic series) |
| GTCATCTA | 10.4 upbm affinity estimate (log intensity, higher = more binding, comparable within an allelic series) |
| AAACGATC | 10.8 upbm affinity estimate (log intensity, higher = more binding, comparable within an allelic series) |
| ATTGCCAC | 11 upbm affinity estimate (log intensity, higher = more binding, comparable within an allelic series) |
